Compounds without any hit were thinned out: in the full panel of roughly 79,000, 15% have a hit. Rule as the data show it: active = growth inhibition above about 70%; inactive = the rest.
Assays:
[1] = NCI Yeast Anticancer Drug Screen. Data for the rad50 strain (AID 155);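 also: 0% = growth of vehicle-only cultures of the same strain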; details: S. cerevisiae rad50 strain growth inhibition; at 50.0 µM; hits give high values
Method in brief: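 Inhibition values express reduced yeast growth in compound-treated cultures relative to vehicle-treated controls.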

[2] = NCI Yeast Anticancer Drug Screen. Data for the mec2-1 strain (AID 157); details: S. cerevisiae mec2-1 strain, at 50.0 µM, hits give high values
Method in brief: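 Vehicle-treated cultures served as reference for growth inhibition of compound-exposed mec2-1 yeast.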

[3] = NCI Yeast Anticancer Drug Screen. Data for the sgs1 mgt1 strain (AID 161);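 also: 0% = growth of cultures given vehicle only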; details: S. cerevisiae sgs1 mgt1 strain, at 50.0 µM, hits give high values
Method in brief: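 Test agents were incubated with a DNA-repair-mutant yeast strain. Growth was then read and compared against vehicle-treated controls.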

[4] = NCI Yeast Anticancer Drug Screen. Data for the cln2 rad14 strain (AID 165);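 also: 0% = growth equal to vehicle treated cultures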; details: S. cerevisiae cln2 rad14 strain, at 50.0 µM, hits give high values
Method in brief: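 Each compound was tested on cln2 rad14 yeast. Inhibition of growth was calculated against vehicle-exposed controls.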

[5] = NCI Yeast Anticancer Drug Screen. Data for the bub3 strain (AID 167); details: S. cerevisiae bub3 mutant strain, at 50.0 µM, hits give high values
Method in brief: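 Steps: expose the mutant yeast strain to compound; grow alongside vehicle-treated cultures; measure growth; express inhibition against the vehicle cultures.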

[6] = NCI Yeast Anticancer Drug Screen. Data for the mlh1 rad18 strain (AID 175); details: S. cerevisiae mlh1 rad18 strain growth inhibition; at 50.0 µM; hits give high values
Method in brief: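 Vehicle-treated cultures served as the reference for growth inhibition in a yeast strain carrying DNA damage repair alterations exposed to each compound.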

Measured: growth inhibition

CC1OC(OC2C(OC(=O)[C@]34CCC(C)(C)C[C@H]3C3=CC[C@@H]5[C@@]6(C)CC[C@H](OC7OC(CO)C(O)C(O)C7OC7OC(CO)C(O)C(O)C7O)C(C)(C)[C@@H]6CC[C@@]5(C)[C@]3(C)CC4)OCC(O)C2O)C(O)C(O)C1OC1OCC(O)C(O)C1O (stereo partly specified)
inactive: [1] -24.8% | [2] -41.2% | [3] -44.5% | [4] -33.8% | [5] -32.8% | [6] -23.1%

Cc1cccc(NC(=O)/C=C/C(=O)O)c1
inactive: [1] -31.9% | [2] -41% | [3] -17.9% | [4] -20.9% | [5] -29.6% | [6] -45.1%

CN(C)CCOC(=O)COc1ccc(Cl)cc1
inactive: [1] -10.2% | [2] 26.6% | [3] 9.9% | [4] 38% | [5] 28.9% | [6] 21.4%

O=C(NCCc1c(-c2ccccc2)[nH]c2ccccc12)C1CCCCC1
inactive: [1] -10.6% | [2] 17.9% | [3] 32.6% | [4] -6.1% | [5] 30.9% | [6] -2.3%

O=C(CCCn1ccnc1[N+](=O)[O-])NCCn1cncc1[N+](=O)[O-]
inactive: [1] 0.65% | [2] -8.2% | [3] 5.9% | [4] 7.6% | [5] 0.25% | [6] -9.9%

Cc1cc(C)c(NC(=O)NC2CCCCC2)c(C)c1
inactive: [1] 4.7% | [2] 7.05% | [3] 23.6% | [4] -3.55% | [5] 34% | [6] 31.1%

COC(=O)c1ccc2cc1Nc1c(C#N)cnc(=S)n1-2
inactive: [1] -2.3% | [2] 13.4% | [3] 11.2% | [4] 23.1% | [5] 14.5% | [6] 18.1%

CC1S(=O)(=O)OCCCOS1(=O)=O
inactive: [1] -22.8% | [2] -19.2% | [3] -9.95% | [4] -13.2% | [5] -2.45% | [6] -17.6%

O=C(O)CC(O)c1ccccc1 (stereo unspecified)
inactive: [1] 30.8% | [2] 13.6% | [3] 16.6% | [4] 17.1% | [5] -0.95% | [6] 18.6%

CC(=O)c1sc(Nc2nnc(-c3ccc(-c4nnc(Nc5nc(C)c(C(C)=O)s5)o4)cc3)o2)nc1C
inactive: [1] 3.15% | [2] -14.3% | [3] -25% | [4] 6.4% | [5] -3.05% | [6] 3.05%

COc1ccc(N=Nc2c(-c3ccccc3)nn(C(=O)CC(=O)Nc3cccc(Cl)c3)c2-c2ccccc2)cc1
inactive: [1] -2.65% | [2] 5.9% | [3] -6.3% | [4] 12.6% | [5] 26.3% | [6] -13.5%

CC(=O)N1Cc2cncnc2C1
inactive: [1] -0.8% | [2] 5.95% | [3] -2.5% | [4] -17.1% | [5] -0.95% | [6] 23.7%

CN(c1ccccc1Cl)S(=O)(=O)c1ccc([N+](=O)[O-])cc1
inactive: [1] -14.2% | [2] -45.9% | [3] 12.2% | [4] 3.9% | [5] 26.4% | [6] -2.25%

CC(C)(CCC(C)(C)c1ccccc1)c1ccccc1
inactive: [1] -2.7% | [2] -35.7% | [3] -9.2% | [4] -9.75% | [5] -17.9% | [6] -8.25%

CNc1ncnc2c1cnn2-c1ccc(Cl)cc1
inactive: [1] -15.8% | [2] -6.85% | [3] -6.75% | [4] -37.4% | [5] 0.3% | [6] 4.25%

COC(=O)C(C#N)(CCc1ccc([N+](=O)[O-])cc1)CCc1ccc([N+](=O)[O-])cc1
inactive: [1] 14.8% | [2] -4.25% | [3] 3% | [4] -6.7% | [5] 5.6% | [6] 25.9%

COC(=O)Cc1[nH]c(C(=O)OC)c(C)c1C(=O)OC
inactive: [1] -6.7% | [2] -7.45% | [3] -3.15% | [4] -21.1% | [5] -6.95% | [6] -2.2%

C=CCN1C(=O)CC2[C@@H]3CCc4cc(O)ccc4C3CC[C@]2(C)C1=O (stereo partly specified)
inactive: [1] -0.65% | [2] -12.7% | [3] -7.6% | [4] 22.8% | [5] 8% | [6] 1.25%

CCCCCCCCn1c(C)nc2c(cnn2C)c1=O
inactive: [1] -9.6% | [2] -19.2% | [3] -6.15% | [4] 20.9% | [5] 36.1% | [6] 4.8%

O=C(O)CNc1ccccc1.[Cu+2]
inactive: [1] -38.5% | [2] -28.1% | [3] -51.5% | [4] 6.95% | [5] -35.9% | [6] -15.8%

Cc1cnc(NCCCCNc2ncc(C)c(-c3ccccc3O)n2)nc1-c1ccccc1O
inactive: [1] -5.25% | [2] 1.55% | [3] -0.55% | [4] -27.1% | [5] -3.65% | [6] 4.8%

— PubChem BioAssay (NCI)
